Experimental findings from PubChem BioAssay (EPA / NIEHS) are described below.

“And” between values parts separate entries of the source, which are not always exact repeats. Equal entries are not always repeated. Inconclusive results are not listed. The source made the active and inactive calls. Rule for the calls, unless noted: active = hit-call score of the fitted dose curve at least 0.9, where 1 is the maximum; inconclusive = response in the unintended direction; inactive = score below 0.9.

Experiment [1] in a line: VALA_TUBHUV_Antagonist_CellCount: Viability Assessment in the VALA Sciences human Umbilical Vein Endothelial Tubule Formation (TUBHUV) Antagonism Assay (AID 2284310). The method, then: VALA_TUBHUV_Antagonist is a cell-based, multiplexed assay that uses human umbilical vein endothelial cells (HUVEC). Measurements were taken 72 hours after chemical dosing in a 96-well plate.VALA_TUBHUV_Antagonist_CellCount is the one of two assay components measured from the VALA_TUBHUV_Antagonist assay. It is designed to make measurements of viability, a form of viability reporter, as detected with fluorescence intensity signals by HCS Fluorescent Imaging technology. Data from the assay component VALA_TUBHUV_Antagonist_CellCount was analyzed at the endpoint, VALA_TUBHUV_Antagonist_CellCount, in the positive analysis fitting direction relative to DMSO as the negative control and baseline of activity. Using a type of viability reporter, loss-of-signal activity can be used to understand viability. To generalize the intended target to other relatable targets, this assay endpoint is annotated to the cell cycle intended target family, where the subfamily is cell count.
This HUVEC-HDF assay was designed to detect chemical suppression of tubulogenesis, i.e. antagonism. To measure tubulogenesis antagonism, HUVEC cells were co-cultured with HDF cells at a 1:3 ratio for 3-days in 10 ng/ml VEGF (i.e., favorable conditions with growth factors), then changed to assay medium containing 10 ng/ml VEGF and ToxCast compounds for an additional 3-day period. […]

Experiment [2] can be described thus: VALA_TUBIPS_Agonist_TubuleLength: VALA Sciences human iPS-derived Endothelial Tubule Formation (TUBIPS) Agonism Assay (AID 2284311). The method, then: VALA_TUBIPS_Agonist is a cell-based, multiplexed assay that uses human iPS-derived endothelial cells (iPSC). Measurements were taken 72 hours after chemical dosing in a 96-well plate.VALA_TUBIPS_Agonist_TubuleLength is the one of two assay components measured from the VALA_TUBIPS_Agonist assay. It is designed to make measurements of tubulogenesis, a form of morphology reporter, as detected with fluorescence intensity signals by HCS Fluorescent Imaging technology. This VALA_TUBIPS1 assay was designed to detect chemical activation of tubulogenesis, i.e. agonism.Data from the assay component VALA_TUBIPS_Agonist_TubuleLength was analyzed at the endpoint, VALA_TUBIPS_Agonist_TubuleLength, in the positive analysis fitting direction relative to DMSO as the negative control and baseline of activity. Using a type of morphology reporter, gain-of-signal activity can be used to understand developmental effects. To generalize the intended target to other relatable targets, this assay endpoint is annotated to the neurodevelopment intended target family, where the subfamily is tubulogenesis.
This HUVEC-HDF assay was designed to detect chemical suppression of tubulogenesis, i.e. antagonism. […]

Experiment [3] is described as follows: VALA_TUBIPS_Antagonist_TubuleLength: VALA Sciences human iPS-derived Endothelial Tubule Formation (TUBIPS) Antagonist Assay (AID 2284313). In a few lines:
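Cells grown 3 days with 10 ng/ml VEGF, then exposed to compounds in VEGF medium for another 3 days. After fixation, nuclear stain and CD31 immunofluorescence imaging gave mean total tubule length against 0.1% DMSO; suramin (100 uM) inhibition control.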

Experiment [4] can be described thus: VALA_MIGHUV2_CellCount: Viability Assessment in the VALA Sciences human Umbilical Vein Endothelial Cell Migration (MIGHUV) Assay, Area of Scratch Wound after Recovery (AID 2284314). The method, then:
VALA_MIGHUV2_BCatenin is a cell-based, multiplexed assay that uses umbilical vein-derived endothelial cells (HUVEC). Measurements were taken 24 hours after chemical dosing in a 96-well plate.VALA_MIGHUV2_CellCount is the one of two assay components measured from the VALA_MIGHUV2 assay. It is designed to make measurements of viability, a form of viability reporter, as detected with fluorescence intensity signals by HCS Fluorescent Imaging technology. Data from the assay component VALA_MIGHUV2_CellCount was analyzed at the endpoint, VALA_MIGHUV2_CellCount, in the positive analysis fitting direction relative to DMSO as the negative control and baseline of activity. Using a type of viability reporter, loss-of-signal activity can be used to understand viability. To generalize the intended target to other relatable targets, this assay endpoint is annotated to the cell cycle intended target family, where the subfamily is cell count.
Cells were seeded on 384-well microplates (day-0) at a density of 9000 cells per well for detection of wound area recovery or 4000 cells per well for detection of beta-catenin (CTNB) immunoreactivity and incubated in Endothelial Cell Growth Medium (CAI, San Diego; catalog 211-500). After 24 hours of culture, the HUVEC plates were scratched using a custom scratch head with the Bravo liquid handling system. This created a 'wound' area without cells in each well. […]

The nature of experiment [5]: VALA_MIGHUV2_Bcatenin: VALA Sciences human Umbilical Vein Endothelial Cell Migration (MIGHUV) Assay, Nuclear Translocation of beta-Catenin after Recovery (AID 2284315). In a few lines: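 HUVEC (4000 cells/well) scratch-wounded, dosed within 30 min over 6 concentrations in triplicate, recovered 24 h. After fixation, Hoechst and anti-beta-catenin immunofluorescence imaged for nuclear CTNB. Gain of signal versus 0.1% DMSO.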

Experiment [6] in a line: VALA_MIGHUV2_WoundArea: VALA Sciences human Umbilical Vein Endothelial Cell Migration (MIGHUV) Assay, Area of Scratch Wound after Recovery (AID 2284316). The method, then:
VALA_MIGHUV2_BCatenin is a cell-based, multiplexed assay that uses umbilical vein-derived endothelial cells (HUVEC). Measurements were taken 24 hours after chemical dosing in a 96-well plate.VALA_MIGHUV2_WoundArea is the one of two assay components measured from the VALA_MIGHUV2 assay. It is designed to make measurements of endothelial migration, a form of morphology reporter, as detected with fluorescence intensity signals by HCS Fluorescent Imaging technology. Data from the assay component VALA_MIGHUV2_WoundArea was analyzed at the endpoint, VALA_MIGHUV2_WoundArea, in the positive analysis fitting direction relative to DMSO as the negative control and baseline of activity. Using a type of morphology reporter, gain-of-signal activity can be used to understand developmental effects. To generalize the intended target to other relatable targets, this assay endpoint is annotated to the neurodevelopment intended target family, where the subfamily is migration.
Cells were seeded on 384-well microplates (day-0) at a density of 9000 cells per well for detection of wound area recovery or 4000 cells per well for detection of beta-catenin (CTNB) immunoreactivity and incubated in Endothelial Cell Growth Medium (CAI, San Diego; catalog 211-500). After 24 hours of culture, the HUVEC plates were scratched using a custom scratch head with the Bravo liquid handling system. […]

The nature of experiment [7]: IUF_NPC2-5_cytotoxicity_72hr: Cytotoxicity Assessment at 72 hours in the Leibniz Research Institute for Environmental Medicine (IUF) Neural Progenitor Cell Migration and Differentiation Assay for Cytotoxicity (NPC2-5) (AID 2284306).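 Note: LDH release into supernatant measured by resorufin fluorescence marking membrane damage.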 In short, it runs like this:
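Human fetal primary neural progenitor spheres (0.3 mm) plated on poly-D-lysine/laminin in N2 differentiation medium, exposed from day 0 at 37C. LDH-dependent resazurin-to-resorufin fluorescence in supernatant at 72 h; 7 concentrations, DMSO at most 0.1%.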

Experiment [8] can be described thus: IUF_NPC2-5_cytotoxicity_120hr: Cytotoxicity Assessment at 120 hours in the Leibniz Research Institute for Environmental Medicine (IUF) Neural Progenitor Cell Migration and Differentiation Assay (NPC2-5) (AID 2284307). In short, it runs like this:
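Membrane-integrity loss is quantified by LDH in supernatant after five days of exposure of migrating, differentiating human fetal NPC spheres; seven serially diluted concentrations are tested with DMSO kept at or below 0.1%.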

Experiment [9] is described as follows: IUF_NPC2-5_cell_number_120hr: Cell Number Assessment at 120 hours in the Leibniz Research Institute for Environmental Medicine (IUF) Neural Progenitor Cell Migration and Differentiation Assay (NPC2-5) (AID 2284308; active = hit-call score of the fitted dose curve at least 0.9, where 1 is the maximum; inactive = score below 0.9;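 note: count of Hoechst-stained nuclei in migration zone around plated human neural progenitor spheres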). In short, it runs like this: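 Seven-point serial dilutions plus solvent control were applied to plated 0.3 mm hNPC spheres at differentiation start, with medium half-replaced at day 3. Nuclei positive for Hoechst in the migration zone were enumerated at 120 h.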

Experiment [10] can be described thus: IUF_NPC2-5_viability_120hr: Viability Assessment at 120 hours in the Leibniz Research Institute for Environmental Medicine (IUF) Neural Progenitor Cell Migration and Differentiation Assay (NPC2-5) (AID 2284312; active = hit-call score of the fitted dose curve at least 0.9, where 1 is the maximum; inactive = score below 0.9). In short, it runs like this:
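Human fetal neural progenitor spheres (0.3 mm) plated on poly-D-lysine/laminin in N2 differentiation medium, exposed 120 h with half-medium refresh at day 3. Viability by alamar blue resazurin fluorescence; 7 concentrations, DMSO max 0.1%.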

The term AC50 denotes the concentration giving half of the maximal activity seen. `CC(C)c1cccc(C(C)C)c1N1C(=O)c2ccc(O)cc2C1=O`: the molecule was classed as inactive in [1] and in [2]. Besides, the concentration at half-maximal activity (AC50) was 10.3 µM (active) and 72.7 µM (active) in experiment [3]; 85.8 µM (active) in experiment [4]; 17.4 µM (active) and 53.1 µM (active) in experiment [5]; 17.8 µM (active) and 74 µM (active) in [6].

In the case of `O=P(OC(CCl)CCl)(OC(CCl)CCl)OC(CCl)CCl`, the molecule was classed as inactive in experiment [7], in experiment [8], in experiment [9], in experiment [10] and in experiment [3].
